About 2,100 (0.53%) of roughly 400,000 compounds were called active. Roughly 14% stayed inconclusive and do not appear here. No rule for the calls is given here. The sample as a whole holds a higher share of actives than the screen did.
These compounds were tested against Ataxin-2 (Homo sapiens) (UniProt Q99700) (assay: qHTS for Inhibitors of ATXN expression.).
Ataxin-2 (Homo sapiens), sequence (Q99700 whole entry): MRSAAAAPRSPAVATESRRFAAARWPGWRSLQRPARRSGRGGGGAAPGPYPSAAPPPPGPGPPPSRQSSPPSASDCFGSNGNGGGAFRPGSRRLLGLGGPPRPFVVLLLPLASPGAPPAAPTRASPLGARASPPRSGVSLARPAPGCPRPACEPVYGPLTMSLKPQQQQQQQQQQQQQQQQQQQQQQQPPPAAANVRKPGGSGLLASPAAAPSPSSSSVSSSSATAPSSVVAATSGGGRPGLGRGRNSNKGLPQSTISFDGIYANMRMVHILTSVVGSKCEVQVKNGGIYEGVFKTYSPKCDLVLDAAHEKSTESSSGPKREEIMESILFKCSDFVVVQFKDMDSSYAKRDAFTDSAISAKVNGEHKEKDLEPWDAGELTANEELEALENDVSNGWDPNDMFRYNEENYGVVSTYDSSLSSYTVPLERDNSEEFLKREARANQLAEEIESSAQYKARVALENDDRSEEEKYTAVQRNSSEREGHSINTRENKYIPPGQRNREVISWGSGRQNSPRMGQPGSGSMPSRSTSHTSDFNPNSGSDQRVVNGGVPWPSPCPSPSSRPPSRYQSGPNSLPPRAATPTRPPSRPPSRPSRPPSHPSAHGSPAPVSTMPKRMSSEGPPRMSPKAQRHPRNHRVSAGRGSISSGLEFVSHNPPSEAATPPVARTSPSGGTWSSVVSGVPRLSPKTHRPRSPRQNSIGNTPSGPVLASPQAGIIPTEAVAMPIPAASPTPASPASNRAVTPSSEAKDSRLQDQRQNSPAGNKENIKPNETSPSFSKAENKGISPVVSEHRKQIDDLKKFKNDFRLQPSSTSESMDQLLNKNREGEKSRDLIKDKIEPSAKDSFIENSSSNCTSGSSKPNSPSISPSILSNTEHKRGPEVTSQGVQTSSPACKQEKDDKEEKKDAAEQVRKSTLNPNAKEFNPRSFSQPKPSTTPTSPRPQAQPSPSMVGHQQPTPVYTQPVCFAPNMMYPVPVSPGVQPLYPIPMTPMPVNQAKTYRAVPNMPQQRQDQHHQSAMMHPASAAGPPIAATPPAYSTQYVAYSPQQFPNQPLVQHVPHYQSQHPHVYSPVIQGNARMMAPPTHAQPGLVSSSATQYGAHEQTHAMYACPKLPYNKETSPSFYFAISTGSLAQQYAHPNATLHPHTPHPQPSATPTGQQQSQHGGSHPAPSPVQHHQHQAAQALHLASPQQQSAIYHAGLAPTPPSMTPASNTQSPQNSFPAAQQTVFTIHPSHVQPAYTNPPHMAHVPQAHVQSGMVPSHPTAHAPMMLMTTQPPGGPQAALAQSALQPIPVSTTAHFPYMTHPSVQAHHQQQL
Format: functional
In the case of CC(C)CC(N)c1csc(NC(=O)c2cc(C(C)(C)C)nn2Cc2ccccc2)n1 (stereo not drawn), the Potency is reported as 31.6 µM (active).
COc1ccc(CN2CCCC(C(=O)N3CCCCC3)C2)cc1 (stereo not drawn) was tested, and the Potency was “inactive”.
With COc1ccc2nc(S)cc(C)c2c1 the Potency was “inactive”.
For COc1ccc(C)cc1NC(=O)c1sc2ncnc(N3CCN(c4ccccn4)CC3)c2c1C, the Potency was “inactive”.
In the case of Cc1ccc(S(=O)(=O)NN=C2CCc3ccccc32)cc1, the Potency is reported as “inactive”.
With N#Cc1c(-c2ccc(Cl)cc2)c2c([nH]c1=O)-c1ccccc1OC2 the Potency was “inactive”.
In the case of COc1ccccc1CNC(=O)CN1C(=O)c2cccc(N)c2C1=O, the Potency is reported as “inactive”.
Cc1ccc(NC(=O)C2OCCc3ccccc32)cc1C (stereo not drawn) was tested, and the Potency was “inactive”.
For CCOc1ccc(Nc2nc(N)nc(CSC(=S)N3CCN(c4ccccc4)CC3)n2)cc1, the Potency was “inactive”.
For CC1=C(C(=O)NCCCOC(C)C)C2(CCC(C)CC2)OC1=O (stereo not drawn), the Potency was “inactive”.
Cc1ccc(Cl)c(NC(=O)COC(=O)c2ccccc2C(=O)c2ccc(Cl)c([N+](=O)[O-])c2)c1Cl was tested, and the Potency was 20 µM (active).
For CS(=O)(=O)c1ccc(C(=O)NCCN2C(=O)S/C(=C\c3cccnc3)C2=O)cc1[N+](=O)[O-], the Potency was 11.2 µM (active).
With CNC(=O)c1cc(NC(=O)CCn2nc(-c3ccccc3)c3ccccc3c2=O)ccc1OC the Potency was “inactive”.
With CCc1cc(=O)oc2c3c(c(Cl)cc12)OCN(Cc1cccc(OC)c1)C3 the Potency was “inactive”.
With CCOc1cccc2sc(N(CCCN(C)C)C(=O)c3ccc(S(=O)(=O)N(C)Cc4ccccc4)cc3)nc12 the Potency was 39.8 µM (active).
O=C(NNc1ccccc1)/C(=C\c1cccnc1)NC(=O)c1ccccc1 was tested, and the Potency was “inactive”.
For Cn1c(-c2ccc(C#N)cc2)c(C#Cc2ccccc2)c2ccccc21, the Potency was “inactive”.
For COc1ccc(CCNC(=O)c2coc(=O)c(Br)c2)cc1, the Potency was 20 µM (active).
In the case of N=C1C=CC(=C(c2ccc(N)cc2)c2ccc(N)cc2)C=C1, the Potency is reported as 28.2 µM (active).
For COc1ccc(-n2c(N)c(C(=O)NCc3ccco3)c3nc4ccccc4nc32)cc1OC, the Potency was “inactive”.
With CCCC(O)(CCC)C(=O)NN(C(=O)CCl)c1cccc(C)c1 the Potency was 21.2 µM (active).
Fc1ccc(C2CC(c3cccs3)=NN2c2ccccc2)cc1 (stereo not drawn) was tested, and the Potency was “inactive”.
For CCCn1c(SCc2nc(-c3ccccc3C)no2)nnc1-c1ccc(Cl)cc1, the Potency was 39.8 µM (active).
For O=S(=O)(O)c1cccc(N=Nc2c(O)ccc3ccccc23)c1, the Potency was 39.8 µM (active).
COc1ccc(NC(=O)c2ccc(S(=O)(=O)C(F)F)cc2)c(OC)c1 was tested, and the Potency was “inactive”.
For Cc1ccc(CCNC(=O)c2cc(S(=O)(=O)N3CCOCC3)cn2C)cc1, the Potency was “inactive”.
With NCC12CC3CC(C1)CC(c1ccc(Br)cc1)(C3)C2 the Potency was 25.1 µM (active).
For NCC12CC3CC(C1)CC(c1ccc(Cl)cc1)(C3)C2, the Potency was 44.7 µM (active).
In the case of COc1ccc(C(=O)O/N=C(\N)Cc2ccc(Cl)c(Cl)c2)cc1OC, the Potency is reported as 28.2 µM (active).
In the case of COC(=O)Cc1cnc(NC(=O)CSc2nc(O)cc(C(C)C)n2)s1, the Potency is reported as “inactive”.
For CCOC(=O)c1cc2c(=O)n3ccccc3nc2n(Cc2ccco2)/c1=N\C(=O)c1ccc(F)cc1, the Potency was “inactive”.
In the case of CSc1c(CC(=O)NCCCO)n(Cc2ccccc2)c2ccccc12, the Potency is reported as “inactive”.
COc1ccc(-c2cnc(C(N)=O)c(O)n2)cc1 was tested, and the Potency was “inactive”.
With CCOC(=O)c1cc2c(=O)n3ccccc3nc2n(CCCOC)/c1=N\C(=O)C(C)(C)C the Potency was “inactive”.
With COc1ccc(NS(=O)(=O)c2cccc(C(=O)NN=C(C)c3ccco3)c2)cc1 the Potency was “inactive”.
Nc1c(C(=O)CSc2ncccn2)c(=O)[nH]c(=O)n1C1CC1 was tested, and the Potency was “inactive”.
For O=C(c1ccc(Br)cc1)c1sc(N2CCOCC2)nc1-c1ccccc1, the Potency was “inactive”.
For N#Cc1c(-c2ccccc2)c(C#N)c2nc3ccccc3n2c1N, the Potency was “inactive”.
With COc1ccc(C2CC(c3cccs3)=NN2c2ccc(F)cc2)cc1OC (stereo not drawn) the Potency was “inactive”.
With CCc1ccc2oc(-c3ccc(OC)cc3)cc(=Nc3cccc(C(=O)O)c3)c2c1 the Potency was “inactive”.
With Cc1cc(-c2nc3cccnc3s2)ccc1NS(=O)(=O)c1ccc2c(c1)OCCO2 the Potency was “inactive”.
In the case of CC(=O)N(CC(=O)Nc1nn(-c2ccccc2)nc1C(N)=O)Cc1ccccc1, the Potency is reported as 39.8 µM (active).
With Cc1ccc(C)c(Sc2ccc(S(=O)(=O)Nc3ccc(C(=O)O)cc3)cc2)c1 the Potency was “inactive”.
In the case of CCOCCCn1/c(=N/C(C)=O)c(C(=O)OCC)cc2c(=O)n3ccccc3nc21, the Potency is reported as “inactive”.
Cc1ccc(/C(=N/Nc2nc3ccccc3s2)C2=C(O)c3ccccc3C2=O)cc1 was tested, and the Potency was “inactive”.
In the case of CCN(CC)c1ccc2cc(NC(=O)CCC(=O)O)c(=O)oc2c1, the Potency is reported as “inactive”.
CCN(C(=O)c1cc2c(=O)n3ccccc3nc2n1C)C1CCCCC1 was tested, and the Potency was “inactive”.
CCOC(=O)C1(CCOc2ccccc2)CCN(Cc2ccc(C#CCCO)cc2)CC1 was tested, and the Potency was “inactive”.
For N=C(NOC(=O)c1ccccc1)C(Cc1ccccc1)C(=O)NOC(=O)c1ccccc1 (stereo not drawn), the Potency was 39.8 µM (active).
O=S(=O)(c1ccc(N2CCC(c3ccc(Cl)cc3)=N2)cc1)N(CCO)CCO was tested, and the Potency was “inactive”.
CCN(CC)c1ccc2cc(-c3nc4ccccc4n3C)c(=O)oc2c1 was tested, and the Potency was “inactive”.
With O=C(CCN1C(=O)/C(=C/c2ccc(F)cc2)SC1=S)Nc1cccnc1 the Potency was “inactive”.
In the case of CCCCCCCCCCOC(=O)Cn1c(COc2ccc(Cl)cc2)[n+](C)c2ccccc21, the Potency is reported as 25.1 µM (active).
CCOC(=O)Cn1cc(/C=C/[N+](=O)[O-])c2ccccc21 was tested, and the Potency was 39.8 µM (active).
COc1ccc(CNc2nc3ccccc3n2C(C)C)cc1 was tested, and the Potency was “inactive”.
COc1ccc(N(C(=O)c2cnccn2)C(C(=O)NCc2ccccc2)c2ccc(O)cc2)cc1 (stereo not drawn) was tested, and the Potency was “inactive”.
With COc1cc(/C=C(/C#N)C(=O)NCCCc2ccccc2)ccc1OCC(=O)O the Potency was “inactive”.
With S=C(Nc1ccc2nc(-c3ccccn3)c(-c3ccccn3)nc2c1)N1CCOCC1 the Potency was “inactive”.
With O=c1oc2c(CN3CCN(CCO)CC3)c(O)ccc2cc1-c1ccccn1 the Potency was “inactive”.
With COc1ccc(-c2cc(=O)oc3c(O)c(O)ccc23)cc1 the Potency was “inactive”.
CCn1c(C(C)NC(C)=O)nc2ccccc21 (stereo not drawn) was tested, and the Potency was “inactive”.
O=C(O)c1ccc(CP(=O)(c2ccccc2)c2ccccc2)cc1 was tested, and the Potency was “inactive”.
With N#CC1=C(N)Oc2c(oc(CO)cc2=O)C1c1ccccc1[N+](=O)[O-] (stereo not drawn) the Potency was “inactive”.
With CC(C)c1ccc(C2C(C#N)=C(N)Oc3c2oc(CO)cc3=O)cc1 (stereo not drawn) the Potency was “inactive”.
In the case of Cc1c(OC(C)C(=O)NCCN2CCOCC2)ccc2c3c(c(=O)oc12)CCC3 (stereo not drawn), the Potency is reported as “inactive”.
With COc1ccc2nc(NCCCNC(=O)c3cc(OC)c(OC)c(OC)c3)c(C#N)cc2c1 the Potency was “inactive”.
In the case of Oc1cccc2ccc(Nc3ccccn3)nc12, the Potency is reported as 39.8 µM (active).
In the case of CC(=O)Nc1sc(/C(C#N)=C\c2cccc(Cl)c2)nc1-c1ccc(C)cc1, the Potency is reported as “inactive”.
CCOC(=O)NN=C1c2ccccc2-c2nc3nonc3nc21 was tested, and the Potency was 3.77 µM (active).
With CCCCOc1c(C(=O)Nc2ccccc2)nnn1-c1ccccc1 the Potency was “inactive”.
COc1ccccc1NC(=O)CSc1nnc(-c2ccoc2C)o1 was tested, and the Potency was “inactive”.
O=[N+]([O-])c1cccc(S(=O)(=O)NCC2CC3CCC2C3)c1 (stereo not drawn) was tested, and the Potency was “inactive”.
With COc1cc(Br)c(/C=C/c2ccc3cccc(O)c3n2)cc1OC the Potency was 25.1 µM (active).
C#CCOCCOCCOCCNc1nc(N2CCN(C(=O)CCCCCCCCCCNC(=O)[C@H](CCCCN)n3cc(C)nn3)CC2)nc(N2CCN(C(=O)CCCCCCCCCCNC(=O)[C@H](CO)n3cc(CCCSC)nn3)CC2)n1 was tested, and the Potency was 31.6 µM (active).
CCN1C(=O)/C(=C\C=C2/C=CC=CN2CC)SC1=S was tested, and the Potency was 20 µM (active).
With Cc1ccc(CN2C(=O)CC(c3ccc(Cl)cc3)c3c(C)nn(-c4nc(C)cc(C)n4)c32)cc1 (stereo not drawn) the Potency was 39.8 µM (active).
CN(C)/C=C1\Oc2ccc3ccccc3c2C1=O was tested, and the Potency was “inactive”.
For O=C(c1ccccc1)c1ccc(OCC(O)CNCc2ccc(F)cc2)cc1 (stereo not drawn), the Potency was “inactive”.
In the case of Cn1c2ccccc2c(=O)c2cc(NCCCN3CCOCC3)ccc21, the Potency is reported as “inactive”.
With CCn1c(/C=C/c2c[nH]c3ccccc23)nc2ccccc2c1=O the Potency was “inactive”.
For O=C(NC1CCC(O)CC1)c1cc(-c2ccco2)nc2ccccc12 (stereo not drawn), the Potency was “inactive”.
O=C(CN1C(=O)NC(Cc2c[nH]c3ccccc23)C1=O)Nc1cccc(S(=O)(=O)N2CCCC2)c1 (stereo not drawn) was tested, and the Potency was “inactive”.
For CCN1CCN(Cc2c(O)ccc3cc(-c4ccc(OC)cc4)c(=O)oc23)CC1, the Potency was “inactive”.
CCN1CCN(Cc2c(O)ccc3c(C)c(-c4ccccc4)c(=O)oc23)CC1 was tested, and the Potency was “inactive”.
With CC(C)(C)[S+]([O-])N1Cc2cc(C(=O)NCc3ccc(Oc4ccccc4)cc3)nc(-c3cccc(-c4cc5ccccc5o4)c3)c2[C@@H]1CCO (stereo partly drawn) the Potency was 39.8 µM (active).
With COc1cc2ccccc2nn1 the Potency was “inactive”.
C#CCOCCOCCOCCNc1nc(N2CCN(C(=O)CCCCCCCCCCNC(=O)Cn3cc(C[C@@H](C)O)nn3)CC2)nc(N2CCN(C(=O)CCCCCCCCCCNC(=O)[C@@H]([C@H](C)CC)n3cc(CCCCCN)nn3)CC2)n1 was tested, and the Potency was 20 µM (active).
With Cc1c(CCOC(=O)CC23CC4CC(CC(C4)C2)C3)sc[n+]1CC(=O)c1ccccc1 the Potency was 29.9 µM (active).
O=C(c1ccccc1)c1ccccc1N1C(=O)C=CC1=O was tested, and the Potency was 23.8 µM (active).
CNc1snc(C)c1C(=O)OCC(=O)N(C)c1ccccc1 was tested, and the Potency was “inactive”.
For O=C(NCc1cccs1)c1cc(C2CC2)on1, the Potency was “inactive”.
COc1ccc(C2CC(c3ccccc3)=NN2c2ccc(Cl)c(C(=O)O)c2)cc1 (stereo not drawn) was tested, and the Potency was “inactive”.
CCOC(=O)c1sc(NC(=O)c2ccoc2C)c(C(N)=O)c1C was tested, and the Potency was “inactive”.
